Out of some 340,000 compounds screened, about 2,500 (0.74%) were called active. The list comes from a sample in which actives are over-represented; it also holds similar structures and randomly drawn compounds. Unmarked numbers belong to inactive results.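 Rule for the calls: active = inhibition above about 55% (limit read from the data); inactive = the rest.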

A short description of the assay: blockers of Gli reporter signaling – luciferase luminescence, Sufu-KO-LIGHT cells, uHTS, primary screen (AID 588413).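 Note: 0% = DMSO-treated cells and 100% = wells with medium but no cells.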 As to conditions: Sufu-KO-LIGHT fibroblasts, at 5 µM, stronger effect = higher value.
As to `C/C(=N\NC(=O)Cc1ccc(Cl)cc1)c1ccccn1`, the inhibition (usually the drop in the measured response relative to a control, in per cent) is 88% (active). Then `CC(=O)NCc1ccc(S(=O)(=O)NC2CCN(Cc3ccccc3)CC2)cc1`, with -8.88%. With `COc1ccc(C(=O)N2CCCC(C(=O)c3ccccc3OC)C2)cc1OC` (centres undefined) the figure was -11.7%; with `CC(=O)c1cc(NC(=O)c2ccccc2)c(=O)oc1/C=C/N(C)C`, 8.24%; with `COc1ccc(-c2cn3ccc(C)cc3n2)cc1`, -72%. Take `NC(=O)NC(CC(=O)NNC(=O)c1ccccn1)c1ccc(Cl)cc1` (centres undefined): the inhibition was 5.55%. With `O=C(O)C1CC(=O)N(Cc2cccnc2)C1` (centres undefined) the figure was -11.1%.

Regarding `CCN1CCC2(CCN(Cc3cn[nH]c3-c3ccc(OC)c(F)c3)C2)C1` (centres undefined), the inhibition was 7.07%.

Take `Cn1c(=O)c2c(nc(NCCc3ccccc3)n2Cc2ccccc2)n(C)c1=O`: the inhibition is 62.7% (active).

Take `Cc1ccc(C(CNC(=O)Nc2cccc(C)c2)N2CCN(C)CC2)cc1` (centres undefined): the inhibition is 44.3%. With `COc1ccc(S(=O)(=O)N2CCCC(C(=O)NCCCn3ccnc3)C2)cc1OC` (centres undefined) the figure was 15.1%; with `CC(=O)Cn1cnc2c(cnn2-c2ccccc2)c1=O`, -18.4%; with `Cc1cc(NC(=O)c2cccc(N3C(=O)CCC3=O)c2)no1`, 98.8% (active). With `COc1cccc2cc(C(=O)N(C)C)c(=O)oc12` the figure was -0.51%. Then `CCOC(=O)c1ccccc1NC(=O)c1c(N)n(C)c(=O)[nH]c1=O`, with 5.02%; and `COc1ccccc1N1CCN(Cc2cc(OC)c3c(c2)OCO3)CC1`, with 60.1% (active).

On to `C[C@]1(C(=O)NCCc2c[nH]c3ccccc23)C=C[C@@H](Cc2ccccc2)N1C(=O)c1ccccc1`, for which the inhibition was 6.62%. Then `CCCCOc1ccc(NC(=O)CSCC(=O)OCC)cc1`, with 0.02%; and `N=C1C(c2nc3ccccc3s2)=C(O)CN1NC(=O)c1ccc([N+](=O)[O-])cc1`, with -3.9%; and `Cc1nn(C)c(Cl)c1CN1CCC(n2nccc2NC(=O)C2CCCC2)CC1`, with 61.7% (active).

`Cc1ccc(NC(=O)c2sccc2C)cc1[N+](=O)[O-]`: the inhibition was -30.3%. Then `CC[C@H]1CN2CCc3cc(OC)c(OC)cc3[C@@H]2C[C@@H]1C[C@H]1NCCc2cc(OC)c(OC)cc21`, with 71.3% (active); and `COCCCN(C(=O)CSCc1ccc(C)cc1)c1c(N)n(Cc2ccccc2)c(=O)[nH]c1=O`, with -6.23%.

On to `COc1ccccc1-c1nnc2n1N=C(c1ccc(OC(F)F)c(OCC3CC3)c1)CS2`, for which the inhibition is 23.1%. With `COc1cccc(-n2nc(C(=O)N3CCN(Cc4ccccc4)CC3)c3ccccc3c2=O)c1` the figure was 11%. With `COc1cc(C)cc(CN2CCC(Cc3ccccc3)CC2)c1O` the figure was 15.5%; with `CCC1CCCCN1CCCNC(=O)Cn1nc(-c2ccccc2)ccc1=O` (centres undefined), 57% (active). For the compound `CC(C)c1ccc(C2C(C#N)=C(N)Oc3c2oc(CO)cc3=O)cc1` (centres undefined), the inhibition is -0.24%. Then `COc1ccc(-n2c(SCC(=O)Nc3ccc4c(c3)OCO4)nnc2C(C)N2CCCCC2)cc1` (centres undefined), with 7.4%; and `N#CCC(=O)Nc1ccc(C(=O)OCC(=O)Nc2sc3c(c2C#N)CCCC3)cc1`, with -9.19%; and `CCN(CC(=O)Nc1cc(Cl)ccc1C)C(=O)CSCc1ccc(C)cc1`, with 62.8% (active). Take `COc1ccc2c(c1)CCNC2Cc1ccc(OC)c(O)c1` (centres undefined): the inhibition is 7.38%. For `c1ccc2c(c1)CSc1sccc1C2=C1CCNCC1`, the inhibition was 28.4%. Then `COc1ccccc1CCNC(=O)C(=O)NCCC1CCCCN1S(=O)(=O)c1cccs1` (centres undefined), with 55.6% (active); and `Cc1cnc(NC(=O)c2ccccn2)s1`, with -50.9%; and `COc1ccccc1CN1CCN(C(c2ccccc2)c2ccccc2)CC1`, with 25.4%. Then `CN(C)c1ccc(CSc2ccccc2)cc1`, with -50.9%. Then `CCOC(=O)C1CN(S(=O)(=O)c2ccc(OC)cc2)c2cc(Cl)ccc2O1` (centres undefined), with 21.4%; and `COc1ccc(S(=O)(=O)NC(C)c2ccccc2)cc1C(=O)N1CCCCC1` (centres undefined), with 12.8%; and `Nc1ccc(C(=O)N2CCN(S(=O)(=O)c3ccc(Cl)cc3)CC2)cc1[N+](=O)[O-]`, with 98.7% (active).

As to `CCOc1ccc(NC(=O)N(CC(C)C)CC(C)C)cc1`, the inhibition is -3.25%. Then `COCCn1c(CN(Cc2ccccc2)Cc2ccccc2)nc2c1c(=O)n(C)c(=O)n2C`, with 9.35%; and `Cn1c(=O)n(C)c2cc(NS(=O)(=O)c3ccc(F)cc3)ccc21`, with 0.54%. Then `O=S(=O)(Nc1ccc2nc(N3CCOCC3)sc2c1)c1ccccc1`, with -64.9%; and `CC(=O)Nc1ccccc1C(=O)C(=O)Nc1ccc(F)cc1`, with -24.7%. Then `CC(C)Oc1ccc(C(=O)NC(C)(C)CO)cc1`, with -9.97%. For the compound `O=C(NCCS(=O)(=O)NCc1ccc(Cl)cc1)c1ccccc1`, the inhibition is -12.9%. Then `CN(C)S(=O)(=O)c1ccc(Cl)c(NC(=O)COC(=O)CC(NC(N)=O)c2ccc(Cl)cc2)c1` (centres undefined), with -2.2%. With `CCN(CC)S(=O)(=O)c1ccc(N(C)Cc2cccc(OC)c2OC)nc1` the figure was 1.8%; with `Cc1ccc(C)c(NS(=O)(=O)c2c(C)[nH]c(C)c2C(=O)N2CCCCC2)c1`, -12.2%.

In the case of `Cn1c(=O)[nH]c2c(c(C(=O)O)nn2C)c1=O`, the inhibition is -2.41%. With `NS(=O)(=O)c1ccc(CCNC(=O)CCCn2c(SCC(=O)N3CCCC3)nc3ccsc3c2=O)cc1` the figure was 79.4% (active).

For the compound `CCOC(=O)CNC(=O)CSc1nnc(-c2cccc(OC)c2)n1CC`, the inhibition is 7.3%.

On to `Cc1ccc(CN(Cc2cccnc2)C(=S)Nc2cc(Cl)ccc2C)cc1`, for which the inhibition is 12.8%.

As for `CCNc1nc(SCCOc2ccccc2)nc(N(C)C)n1`, the inhibition is 17.6%. With `O=C(CN1C(=O)c2ccccc2S1(=O)=O)N1CCc2ccccc21` the figure was 64.8% (active); with `Cc1ccc(O)c(NC(=S)NC(=O)COc2ccc(Br)cc2)c1`, -1.7%; with `Cc1nnc(SCC(=O)Nc2cccc(N)c2)n1-c1ccccc1`, -28.9%.

As for `CC(=O)Nc1ccc(S(=O)(=O)N(C)c2nc3ccccc3nc2Cl)cc1`, the inhibition is 1.9%.

Source of the values: PubChem BioAssay AID588413 (Sanford-Burnham Center for Chemical Genomics, 2011).
